Data taken from PubChem BioAssay (NCI).
Compounds without any hit were thinned out: in the full panel of roughly 83,000, 20% have a hit.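 For each line, cells grew in 96-well plates with the test compound present at a single concentration for 48 hours.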 Values without a mark were called inactive. Activity calls are given as the source filed them.

System: A498 renal
Assay: NCI-60 one-dose screen, 48 h (100 = growth as untreated, 0 = no growth, -100 = all killed)
Details: 10 µM
Description: Growth inhibition of the A498 human tumor cell line is measured as a screen for anti-cancer activity. Cells are grown in 96 well plates and exposed to the test compound for 48 hours. Compounds are tested at a single concentration, which is 10^-5 M for most compounds. The reported endpoint is percent growth (GI% or GIPRCNT), where numbers from 0 - 100% represent growth inhibition, and numbers from -100% - 0 represent cell death. For example, a value of 40 represents 60% growth inhibition. A value of 0 means no net growth occurred over the course of the experiment. A value of -40 indicates 40% of cells at the beginning of the experiment died by the end of the experiment. A value of -100 means all cells are dead at the end of the experiment.
NCI-60 Human Tumor Cell Lines Screen was performed using the standard one-dose NCI protocol, which is described in more detail at https://dtp.cancer.gov/discovery_development/nci-60/default.htm.
Compounds with GIPRCNT values below 10 were considered active. Activity score was based on GIPRCNT using the following formula: […]
Score is 0 for GIPRCNT values of 100 or above, 50 for GIPRCNT values of 0, and 100 for GIPRCNT values of -100.

| Structure (SMILES) | growth |
| --- | --- |
| Clc1ccc(N2COOC3(OOC2)C2CC4CC(C2)CC3C4)cc1 | 96.8% |
| c1cc2c(c3c1CCNC3)OCO2 | 118% |
| O=c1[nH]cc(N(CCCl)CCCl)c(=O)[nH]1 | 101% |
| COC[C@@H]1C[C@@]2(C)[C@@H](CC[C@@H]3[C@@H]2CC[C@@]2(C)[C@H]3CC[C@]2(C)O)CC1=O | 111% |
| CCC(=O)Nc1ccc(Cl)c(Cl)c1 | 89.7% |
| CCN(CC)c1ccc2c(c1)OC(N)=C(C#N)C2c1cc(OC)c2c(c1)OCO2 (stereo not given) | -4% (active) |
| CCCCCCCOC(C(=O)OCCN(CC)CC)(c1ccccc1)c1ccccc1 | 82.4% |
| COC(=O)[C@H](Cc1ccccc1)NC(=O)c1csc([C@@H](C[C@H](C(C)C)N(C)C(=O)[C@@H](NC(=O)[C@H]2CCCCN2C)C2CC2)OC(C)=O)n1 | -7.28% (active) |
| COC(=O)[C@@H](C)C[C@H](Cc1ccccc1)NC(=O)c1csc([C@@H](C[C@H](C(C)C)N(C)C(=O)C2(NC(=O)[C@H]3CCCCN3C)CC2)OC(C)=O)n1 | -5.45% (active) |
| CN(CCCCN(C)CCOS(C)(=O)=O)CCOS(C)(=O)=O | 85.3% |
| CCCC[C@H](NC(=O)[C@H]1CCCN1C)C(=O)N(C)[C@H](C[C@@H](OC(C)=O)c1nc(C(=O)N[C@@H](Cc2ccccc2)C[C@H](C)C(=O)OCC)cs1)C(C)C | -11.7% (active) |
| C=CCCCN=C=S | 76% |
| Cc1cnc(/C=C/C(=O)O)cc1-c1cc2c(cc1C)C(C)(C)CCC2(C)C | 105% |
| COc1ccc(O)c(CNC(=O)CN2CCCC2=O)c1 | 93.6% |
| O=C1OCC2=C1C(c1ccccc1)c1cc3c(cc1N2)OCO3 (stereo not given) | -6.52% (active) |
| CC(=O)[O][Hg][O]C(C)=O | 117% |
| COc1ccc(/C=C\c2cc(OC)c(OC)c(OC)c2)c(NS(=O)(=O)c2ccc(Cl)cc2)c1O | -13% (active) |
| Cn1cc(-c2csc(-c3cn(CCN4CCOCC4)c4ccccc34)n2)c2cccnc21 | 85.1% |
| C=C1C(=O)O[C@H]2[C@H]1CC/C(COC(=O)C(=O)c1cn(Cc3ccccc3)c3ccccc13)=C\CC[C@@]1(C)O[C@@H]21 | 52.4% |
| O=C(c1cccc(O)c1O)c1cn(Cc2ccc(F)cc2)c2cccc(O)c12 | 108% |

| Structure (SMILES) | growth |
| --- | --- |
| CCOC(=O)N1CC1 | 111% |
| COC(=O)[C@@H](C)C[C@H](Cc1ccccc1)NC(=O)c1csc([C@@H](C[C@H](C(C)C)N(C)C(=O)[C@@H](NC(=O)[C@H]2CCCN2C)C2CC2)OC(C)=O)n1 | -0.976% (active) |
| CN1C(=O)N[C@H]2[C@@H]3NC(=O)c4ccc(Br)n4[C@@H]3C[C@]21O | -47.8% (active) |
| CNCc1cccnc1 | 104% |
| COC1=CC(=O)O[C@@H](/C=C/c2ccc3c(c2)OCO3)C1 | 59.2% |
| CC1[C@H](C)OC(=O)CC(O)CC(O)CC(O)CCC(O)C(O)C[C@]2(O)CC(O)C(C(=O)O)C(CC(OC3O[C@H](C)[C@@H](O)[C@H](N)[C@@H]3O)/C=C/C=C/C=C/C=C/CC/C=C/C=C/[C@H](C)[C@H]1O)O2 (stereo not given in full) | 114% |
| C/C(=C\c1ccn(-c2ccc(N)cc2)n1)[C@@H]1C[C@@H]2O[C@]2(C)CCC[C@H](C)[C@H](O)[C@@H](C)C(=O)C(C)(C)[C@@H](O)CC(=O)O1 | -0.818% (active) |
| CC(=O)OCc1cc[c]([Hg][Cl])o1 | 123% |
| CCCCCCCCCCCCCCCCCC1OC[C@H](COC(=O)O[C@@H](C(=O)O[C@H]2C[C@@]3(O)[C@@H](OC(=O)c4ccccc4)[C@@H]4[C@]5(OC(C)=O)CO[C@@H]5C[C@H](O)[C@@]4(C)C(=O)[C@H](OC(C)=O)C(=C2C)C3(C)C)[C@@H](NC(=O)c2ccccc2)c2ccccc2)O1 (stereo not given in full) | 72% |
| Oc1c(O)c(Cl)c(Cl)c(Cl)c1Cl | 63.7% |
| CCOP(=O)(NC[C@H]1O[C@](O)(CO)[C@@H](O)[C@@H]1O)OCC | 99.9% |
| CC(=O)O[C@@H]1CC[C@]2(C)[C@H]3CC[C@]4(C)C(=O)CC[C@H]4[C@@H]3C[C@@H]3SC(N)=N[C@@]32C1 | 50.7% |
| COC(=O)[C@@H](NC(=O)c1cn(CCC2CCCCC2)c2ccccc12)C(C)(C)C | 84.2% |
| COC(=O)[C@@H](C)C[C@H](Cc1cn(C)c2ccccc12)NC(=O)c1csc([C@@H](C[C@H](C(C)C)N(C)C(=O)[C@@H](NC(=O)[C@H]2CCCCN2C)C(C)C)OC(C)=O)n1 | -1.42% (active) |
| C=CC[Se]C(=O)c1ccccc1OC(C)=O | -3.97% (active) |
| CCOP(=O)(Cc1ccc(C#N)cc1)OCC | 98% |
| N/C(=N/N=C/c1ccncc1)N[N+](=O)[O-] | 86.3% |
| O=C1NC(=O)C(=Cc2ccc(OCCCCC3CCCCC3)c(Cl)c2)C(=O)N1 | 82.7% |
| CCCCCCCCCCCCCCCCCCOc1ccccc1COP(=O)(O)OOCC[N+](C)(C)C | 52.6% |
| CN1C(=O)C(=Cc2cn(CCCCCCn3c4ccccc4c(=O)c4ccccc43)c3ccccc23)C(=O)N(C)C1=O | 110% |
